Source: PubChem BioAssay (National Center for Advancing Translational Sciences (NCATS))
Sm TGR inh = S. mansoni TGR enzyme inhibition | Q962Y6 | purified TGR, DTNB reduction, TNB absorbance 405 nm | Potency, µM (series often up to 114 µM), for inactives: at the highest dose activity change, negative = inhibition, most hits filed as inhibitors | 360,000 compounds, 3% hits | AID 485364; note: % is set by controls: 0 for no effect and ±100 for the full control effect; nearly all actives have a fitted effect of over 60% in size
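First, TGR (20 nM dispensed) and NADPH were mixed with compound. Second, a 15 min room-temperature incubation followed. Third, further NADPH and then DTNB were added to start the reaction. Finally, TNB absorbance was monitored kinetically.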
SARS PLP yeast = inhibitors of SARS-CoV papain-like protease in yeast; S. cerevisiae expressing SARS-CoV PLpro, growth rescue; Potency, µM (series often up to 32.9 µM), inactives show top-dose activity, positive = growth rescue, hits mostly activators; 330,000 compounds, 0.19% hits; calls by dose curve; note: 0% is about no effect; nearly all actives have a fitted effect of over 55% in size
Pf growth 48h = inhibits P. falciparum growth in the first generation, 48 h; P. falciparum luciferase growth in erythrocytes, 48 h; Potency, µM (series often up to 28.7 µM), for inactives: at the highest dose activity change, negative = inhibition, actives largely listed as inhibitors; 310,000 compounds, 5.9% hits; note: % is set by controls: 0 for no effect and ±100 for the full control effect
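Luminescence readout; reporter = integrated firefly luciferase in P. falciparum. RBC culture at 2% hematocrit, 0.1% parasitemia final, 37 C/5% CO2; decreased signal taken as growth inhibition.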
Pf growth 96h = P. falciparum growth inhibition at 96 hours | Potency, µM (series often up to 28.7 µM), inactives show at the top dose activity change, negative = inhibition, most hits filed as inhibitors | P. falciparum luciferase reporter growth, 96 h | AID 504834 | 320,000 compounds, 6.9% hits; note: % is set by controls: 0 for no effect and ±100 for the full control effect
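Cell-based qHTS: luciferase-tagged P. falciparum in erythrocytes (2% hematocrit, 0.05% parasitemia final) incubated with compounds for 96 hours, 37 C, 5% CO2; luciferase detection reagent then added and luminescence measured.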
The depositor's hits bear a star; i = inactive; ? = inconclusive; . = no result given; [ ] = dose if it differs, or a comment. Compounds with a hit are over-represented: about 12% of the library has one in this group of screens. Unless noted, calls come from the whole dose curve; as a rule, active = well fitted curve in the direction sought with a large enough effect; inconclusive = small, poorly fitted or top-dose-only effect, or another doubt; inactive = no such curve, though single readings can be large; an effect the other way counts as inactive or inconclusive. Potency is the fitted concentration of half-maximal effect.

SMILES | Sm TGR inh | SARS PLP yeast | Pf growth 48h | Pf growth 96h
Cc1ccc(N2CCCn3c2nc2c3c(=O)n(CC(=O)OCc3ccccc3)c(=O)n2C)cc1C | 0% | 2% | 12µM* | 5.2µM*
O=C(O)c1cc(S(=O)(=O)N2CCN(S(=O)(=O)c3ccccc3)CC2)ccc1Cl | -4% | -1% | . | -6%
CC(C)CCNC(=O)c1c[nH]c2ccc(S(=O)(=O)Nc3cccc(C(F)(F)F)c3)cc2c1=O | 8% | . | . | .
Cc1cc(S(=O)(=O)NCc2ccco2)c(C)s1 | -6% | 1% | 5% | 7.4µM*
CCCCN(CC)CCNC(=S)Nc1ccc2nc(N3CCN(C)CC3)cc(C)c2c1 | 12% | -3% | 1.7µM* | ?
COc1ccc(OCC(=O)Nc2ccc3oc(=O)ccc3c2)cc1 | -5% | 0% | ? | 9%
CCN(CC)S(=O)(=O)c1ccc(N2CCCCC2)c(NC(=O)/C=C/c2ccc(OC)c(OC)c2)c1 | -9% | -5% | 9.3µM* | 10µM*
COc1ccc2[nH]c(C)c(CCNC(=S)Nc3cc(C)ccc3C)c2c1 | 0% | -16% | -4% | -34%
COc1ccc2c(c1)c1c(c(=O)n(-c3ccccc3)c(=O)n1CC(=O)Nc1ccc(C)c(C)c1)n2C | -2% | . | . | .
C=CCOC(=O)C1=C(C)Nc2ncnn2C1c1cc(Br)ccc1F (stereo not drawn) | 3% | -5% | -5% | -12%
Cc1cc(Nc2ccc(Br)c(C)c2)n2nc(C)nc2n1 | -19% | -1% | 0.26µM* | 10µM*
CCn1c(C)nc([N+](=O)[O-])c1C(=O)O | 0% | -2% | 16% | -24%
CCC(=O)c1cc(F)c(N2CCN(S(=O)(=O)c3ccc(C)cc3)CC2)cc1C | 7% | -7% | ? | 10µM*
COc1ccc(C)cc1S(=O)(=O)N(C)CC(N)=O | 7% | -3% | -7% | 10µM*
CCNC(=S)/N=C(\N)Nc1nc(C)c2cc(C)ccc2n1 | 61% | -2% | ? | 9%
COc1ccc2[nH]c(C)c(CCNS(=O)(=O)c3cc(F)ccc3OC)c2c1 | -4% | . | . | .
CN(C)c1nc(Nc2ccc(F)cc2)nc(Oc2ccc(F)cc2)n1 | -12% | -2% | 0% | ?
CCN1C(=O)[C@@H]2[C@@H](c3ccc(-c4ccc(OC)cc4)cc3)N3CCCC[C@@]3(C(=O)OC)[C@@H]2C1=O | ? | 3% | 10µM* | 5.2µM*
CCC(=O)Nc1ccc(NC(=O)c2cccc3c(Br)cccc23)cc1 | -8% | 26% | 16% | 6.6µM*
CC(C)C(=O)NCC(c1ccc2c(c1)OCO2)N1CCOCC1 (stereo not drawn) | -1% | -9% | 17% | 25%
COc1ccc(C(=O)Nc2sc3c(c2C#N)CCN(C(C)=O)C3)cc1 | 13% | -2% | ? | -20%
Cc1ccc(NC(=O)c2cccs2)cc1NC(=O)c1ccc(F)cc1 | -34% | -4% | -7% | 10µM*
CCN(Cc1ccccc1)C(=O)CSc1nc(C)cc(C)c1C#N | -7% | -18% | ? | 10µM*
O=C(CSc1nnc(Cn2nnc(-c3ccccc3)n2)n1-c1ccccc1)Nc1ccccc1 | 6% | -3% | ? | ?
Cc1ccc(-c2cccc(C(=O)NCCc3ccccc3)n2)c2ccccc12 | -11% | 5% | 2% | -16%
SMILES | Sm TGR inh | SARS PLP yeast | Pf growth 48h | Pf growth 96h
CCN(CC)S(=O)(=O)c1ccc(N2CCCC2)c(NC(=O)CN2C(=O)NC3(CCCC3)C2=O)c1 | -3% | -5% | ? | ?
Cc1cccc(CSc2ccc3nnc(-c4ccccn4)n3n2)c1 | 12% | 6% | 3.7µM* | ?
CCOC(=O)C1(Cc2ccccc2C(F)(F)F)CCN(C2CCN(C(C)C)CC2)CC1 | 1% | -1% | 6% | 15µM*
Cc1ccc(C(C)c2c(C)c([N+](=O)[O-])cc(C)c2[N+](=O)[O-])cn1 (stereo not drawn) | -9% | 3% | ? | 1%
CC1(C)OC1COc1c2ccoc2cc2oc(=O)ccc12 (stereo not drawn) | 8% | -1% | -3% | 0.37µM*
CCOC(=O)C1=C(C)N(c2ccc(OCC)cc2)C(=O)/C1=C\c1ccco1 | 18µM* | 3% | -20% | ?
CC(=O)Nc1sc2c(c1C(c1cccc(Cl)c1)N1CCN(CCO)CC1)CCCC2 (stereo not drawn) | ? | 0% | ? | -25%
O=C(CN1C(=O)NC(c2ccccc2)(c2ccccc2)C1=O)NC1CCS(=O)(=O)C1 (stereo not drawn) | 2% | -9% | 12% | 12%
Cc1cc(C)c2sc(N(CCCN(C)C)C(=O)c3ccc(S(=O)(=O)N(C)C4CCCCC4)cc3)nc2c1 | 1% | 8% | 10µM* | ?
Cc1cc(Cl)n2c(nc3cc(F)c(F)cc32)c1C#N | 1.1µM* | -18% | ? | ?
CCOC(=O)C1CCN(Cc2cc(C(C)(C)C)c(O)c(C(C)(C)C)c2)CC1 | 11µM* | 0% | ? | ?
O=C(O)c1ccc(NC(=O)c2ccc(Br)c(S(=O)(=O)N3CCCC3)c2)cc1 | -2% | . | . | .
CCOC(=O)[C@H]1[C@H]2COc3ccc(C)cc3[C@@H]2N2C(=O)c3cc(C)ccc3NC(=O)[C@@]12C | . | 3% | . | .
COc1ccccc1CCNC(=O)C(=O)Nc1cc2c3c(c1)C(C)C(=O)N3CCC2 (stereo not drawn) | -10% | -1% | 13µM* | ?
CC1CCN(c2ccc(NC(=O)c3ccc(Br)o3)cc2)CC1 | 6% | 3% | -7% | ?
Cc1c(C#N)c(SCC(N)=O)nc2c1CCCC2 | 5% | 3% | 8% | 9.3µM*
COc1ccc(C)cc1NC(=O)c1ccc(CN2CCc3ccccc3C2)cc1 | 7% | -5% | -15% | 1%
C=C(C)n1c(=O)n(Cc2ccccc2C)c2ccccc21 | 18% | ? | 0%[0.00184 µM] | -6%
CCn1c(NC(=O)c2cccc(Cn3cc(Cl)cn3)c2)nc2ccccc21 | -6% | 8% | 10µM* | ?
Cc1ccccc1C(=O)NNC(=O)C1CC(=O)N(Cc2ccccc2)C1 (stereo not drawn) | 4% | 1% | 16% | 22%
NC(=O)C1(N2CCCCC2)CCN(C(=O)NC2CCCCC2)CC1 | 3% | -2% | 0% | 15µM*
CCOc1cccc(-c2c(C(=O)N/N=C/c3ccc(Br)cc3)nnn2-c2nonc2N)c1 | -6% | -3% | ? | 2.6µM*
CCCOc1ccc(-c2cccc(NS(=O)(=O)c3cc(OC)ccc3OC)c2)nn1 | -5% | . | . | .
COc1ccc(C)cc1NC(=O)CCN1CCN(c2ccccc2F)CC1 | 6% | 1% | ? | ?
CCN(C(=O)c1ccccc1)c1ccc([N+](=O)[O-])cc1 | -2% | 8% | ? | 8.3µM*
C[n+]1ccc(/C=C/c2cccs2)cc1 | -4% | 1% | 2.9µM* | 2.3µM*
COc1ccc(-c2cn3cccnc3n2)cc1NC(=O)Cc1ccccc1 | 0% | . | . | .
Cc1ccc(CCNC(=O)CSCc2ccc(F)cc2)cc1 | -5% | -3% | 12% | -11%
